# Measured values reported in PubChem BioAssay AID1159580 (chemical genetic matrix, 2015).
# The campaign covered roughly 5,500 compounds. About 2,000 (36%) were called active. Another 18% or so got no clear call; they are omitted. The list shows a part of the results. A number with no mark means an inactive call. Cut-off read from the data, not from the text of the source: active = normalized growth mostly below about 0.91 (no sharp cut-off); inconclusive = no clear call, values can overlap the other calls; inactive = mostly above about 0.92.
# Experiment: chemical genetic growth profiling, strain panel (AID 1159580);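 note: tested at 20 µM; growth read once vehicle control cultures reached saturation at 30 °C; 1 = growth at the plate median or of vehicle wells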
# Conditions: growth OD
smiles,measurement,setting,value
COc1ccc2c(c1)OCC(Cc1ccc(OC)c(O)c1)C2=O (stereo not drawn),normalized growth,"S. cerevisiae deletion strains, locus YJR043C, strain POL32, stronger effect = lower value",0.998
same,normalized growth,"S. cerevisiae deletion strains, locus YJR066W, strain TOR1, stronger effect = lower value",0.904
same,normalized growth,"S. cerevisiae deletion strains, locus YKL009W, strain mrt4, stronger effect = lower value",0.94
same,normalized growth,"S. cerevisiae deletion strains, locus YKL068W, stronger effect = lower value",0.97
same,normalized growth,"S. cerevisiae deletion strains, locus YKL085W, strain MDH1 (second series), stronger effect = lower value",0.969
same,normalized growth,"S. cerevisiae deletion strains, locus YKL085W, strain MDH1, stronger effect = lower value",0.969
same,normalized growth,"S. cerevisiae deletion strains, locus YKL160W, strain elf1, stronger effect = lower value",0.925
same,normalized growth,"S. cerevisiae deletion strains, locus YKL190W, strain CNB1, stronger effect = lower value",0.984
same,normalized growth,"S. cerevisiae deletion strains, locus YKR001C, strain vps1, stronger effect = lower value",0.964
same,normalized growth,"S. cerevisiae deletion strains, locus YKR026C, strain gcn3, stronger effect = lower value",0.966
same,normalized growth,"S. cerevisiae deletion strains, locus YKR091W, strain srl3, stronger effect = lower value",0.962
same,normalized growth,"S. cerevisiae deletion strains, locus YLL001W, strain dnm1, stronger effect = lower value",0.931
same,normalized growth,"S. cerevisiae deletion strains, locus YLL026W, stronger effect = lower value",0.957
same,normalized growth,"S. cerevisiae deletion strains, locus YLL041C, strain sdh2, stronger effect = lower value",0.955
same,normalized growth,"S. cerevisiae deletion strains, locus YLR027C, strain aat2, stronger effect = lower value",0.933
same,normalized growth,"S. cerevisiae deletion strains, locus YLR039C, strain RIC1, stronger effect = lower value",1.02
same,normalized growth,"S. cerevisiae deletion strains, locus YLR058C, strain SHM2, stronger effect = lower value",0.958
same,normalized growth,"S. cerevisiae deletion strains, locus YLR102C, strain apc9, stronger effect = lower value",0.955
same,normalized growth,"S. cerevisiae deletion strains, locus YLR113W, strain HOG1, stronger effect = lower value",0.917
same,normalized growth,"S. cerevisiae deletion strains, locus YLR221C, strain rsa3, stronger effect = lower value",0.923
same,normalized growth,"S. cerevisiae deletion strains, locus YLR258W, strain gsy2, stronger effect = lower value",0.91 (active)
same,normalized growth,"S. cerevisiae deletion strains, locus YLR262C, strain YPT6 (second series), stronger effect = lower value",0.985
same,normalized growth,"S. cerevisiae deletion strains, locus YLR262C, strain YPT6, stronger effect = lower value",0.986
same,normalized growth,"S. cerevisiae deletion strains, locus YLR268W, strain sec22, stronger effect = lower value",0.976
same,normalized growth,"S. cerevisiae deletion strains, locus YLR320W, strain mms22, stronger effect = lower value",0.835 (active)
same,normalized growth,"S. cerevisiae deletion strains, locus YLR330W, strain CHS5, stronger effect = lower value",0.952
same,normalized growth,"S. cerevisiae deletion strains, locus YLR342W, strain FKS1 (second series), stronger effect = lower value",0.955
same,normalized growth,"S. cerevisiae deletion strains, locus YLR342W, strain FKS1, stronger effect = lower value",0.922
same,normalized growth,"S. cerevisiae deletion strains, locus YLR357W, strain rsc2, stronger effect = lower value",0.998
same,normalized growth,"S. cerevisiae deletion strains, locus YLR370C, strain arc18, stronger effect = lower value",0.97
same,normalized growth,"S. cerevisiae deletion strains, locus YLR371W, strain rom2, stronger effect = lower value",0.975
same,normalized growth,"S. cerevisiae deletion strains, locus YLR384C, strain iki3, stronger effect = lower value",0.948
same,normalized growth,"S. cerevisiae deletion strains, locus YLR418C, strain cdc73, stronger effect = lower value",0.81 (active)
same,normalized growth,"S. cerevisiae deletion strains, locus YML016C, strain PPZ1, stronger effect = lower value",0.967
same,normalized growth,"S. cerevisiae deletion strains, locus YML032C, strain rad52, stronger effect = lower value",0.949
same,normalized growth,"S. cerevisiae deletion strains, locus YML120C, strain ndi1, stronger effect = lower value",0.938
same,normalized growth,"S. cerevisiae deletion strains, locus YML124C, strain tub3, stronger effect = lower value",0.954
same,normalized growth,"S. cerevisiae deletion strains, locus YMR058W, strain fet3, stronger effect = lower value",0.948
same,normalized growth,"S. cerevisiae deletion strains, locus YMR078C, strain ctf18, stronger effect = lower value",0.95
same,normalized growth,"S. cerevisiae deletion strains, locus YMR125W, strain sto1, stronger effect = lower value",1.01
same,normalized growth,"S. cerevisiae deletion strains, locus YMR129W, stronger effect = lower value",0.948
same,normalized growth,"S. cerevisiae deletion strains, locus YMR205C, strain PFK2, stronger effect = lower value",0.833 (active)
same,normalized growth,"S. cerevisiae deletion strains, locus YMR223W, strain ubp8, stronger effect = lower value",0.933
same,normalized growth,"S. cerevisiae deletion strains, locus YMR231W, strain pep5, stronger effect = lower value",0.967
same,normalized growth,"S. cerevisiae deletion strains, locus YMR307W, strain GAS1, stronger effect = lower value",0.97
same,normalized growth,"S. cerevisiae deletion strains, locus YNL067W, strain RPL9B, stronger effect = lower value",0.944
same,normalized growth,"S. cerevisiae deletion strains, locus YNL071W, strain lat1, stronger effect = lower value",0.681 (active)
same,normalized growth,"S. cerevisiae deletion strains, locus YNL183C, strain NPR1, stronger effect = lower value",0.933
same,normalized growth,"S. cerevisiae deletion strains, locus YNL209W, strain ssb2, stronger effect = lower value",0.978
same,normalized growth,"S. cerevisiae deletion strains, locus YNL233W, strain BNI4, stronger effect = lower value",0.905
same,normalized growth,"S. cerevisiae deletion strains, locus YNL248C, strain rpa49, stronger effect = lower value",0.919
same,normalized growth,"S. cerevisiae deletion strains, locus YNL250W, strain rad50, stronger effect = lower value",0.94
same,normalized growth,"S. cerevisiae deletion strains, locus YNL271C, strain bni1, stronger effect = lower value",0.952
same,normalized growth,"S. cerevisiae deletion strains, locus YNL298W, strain CLA4, stronger effect = lower value",0.959
same,normalized growth,"S. cerevisiae deletion strains, locus YNL307C, strain MCK1, stronger effect = lower value",0.824 (active)
same,normalized growth,"S. cerevisiae deletion strains, locus YNL322C, strain KRE1 (second series), stronger effect = lower value",0.949
same,normalized growth,"S. cerevisiae deletion strains, locus YNR049C, strain mso1, stronger effect = lower value",0.967
same,normalized growth,"S. cerevisiae deletion strains, locus YNR052C, strain pop2, stronger effect = lower value",0.937
same,normalized growth,"S. cerevisiae deletion strains, locus YOL012C, strain htz1",1.16
same,normalized growth,"S. cerevisiae deletion strains, locus YOL147C, strain pex11, stronger effect = lower value",0.964
same,normalized growth,"S. cerevisiae deletion strains, locus YOR001W, strain rrp6, stronger effect = lower value",0.898
same,normalized growth,"S. cerevisiae deletion strains, locus YOR061W, strain CKA2, stronger effect = lower value",0.963
same,normalized growth,"S. cerevisiae deletion strains, locus YOR069W, strain VPS5, stronger effect = lower value",0.96
same,normalized growth,"S. cerevisiae deletion strains, locus YOR070C, strain gyp1, stronger effect = lower value",0.968
same,normalized growth,"S. cerevisiae deletion strains, locus YOR080W, strain dia2, stronger effect = lower value",0.979
same,normalized growth,"S. cerevisiae deletion strains, locus YOR083W, strain WHI5, stronger effect = lower value",0.911
same,normalized growth,"S. cerevisiae deletion strains, locus YOR106W, strain vam3, stronger effect = lower value",0.886
same,normalized growth,"S. cerevisiae deletion strains, locus YOR136W, strain idh2, stronger effect = lower value",0.962
same,normalized growth,"S. cerevisiae deletion strains, locus YOR144C, strain elg1, stronger effect = lower value",0.95
same,normalized growth,"S. cerevisiae deletion strains, locus YOR184W, strain ser1, stronger effect = lower value",0.906
same,normalized growth,"S. cerevisiae deletion strains, locus YOR231W, strain MKK1, stronger effect = lower value",0.998
same,normalized growth,"S. cerevisiae deletion strains, locus YOR265W, strain rbl2, stronger effect = lower value",0.962
same,normalized growth,"S. cerevisiae deletion strains, locus YOR270C, strain vph1, stronger effect = lower value",0.823
same,normalized growth,"S. cerevisiae deletion strains, locus YOR290C, strain snf2, stronger effect = lower value",0.897
same,normalized growth,"S. cerevisiae deletion strains, locus YOR316C, strain cot1, stronger effect = lower value",0.959
same,normalized growth,"S. cerevisiae deletion strains, locus YPL051W, strain arl3, stronger effect = lower value",0.939
same,normalized growth,"S. cerevisiae deletion strains, locus YPL055C, strain LGE1, stronger effect = lower value",0.96
same,normalized growth,"S. cerevisiae deletion strains, locus YPL078C, strain atp4, stronger effect = lower value",0.914
same,normalized growth,"S. cerevisiae deletion strains, locus YPL106C, strain sse1, stronger effect = lower value",0.972
same,normalized growth,"S. cerevisiae deletion strains, locus YPL240C, strain hsp82, stronger effect = lower value",0.946
same,normalized growth,"S. cerevisiae deletion strains, locus YPL241C, strain CIN2, stronger effect = lower value",0.973
same,normalized growth,"S. cerevisiae deletion strains, locus YPL256C, strain CLN2, stronger effect = lower value",1.01
same,normalized growth,"S. cerevisiae deletion strains, locus YPR119W, strain clb2, stronger effect = lower value",0.95
same,normalized growth,"S. cerevisiae deletion strains, locus YPR141C, strain kar3, stronger effect = lower value",0.971
same,normalized growth,"S. cerevisiae deletion strains, locus YPR163C, strain tif3, stronger effect = lower value",0.842 (active)
same,normalized growth,"S. cerevisiae deletion strains, locus YPR167C, strain met16, stronger effect = lower value",0.89 (active)
same,normalized growth,"S. cerevisiae deletion strains, strain wtn01, stronger effect = lower value",0.95
same,normalized growth,"S. cerevisiae strains, strain wild type, stronger effect = lower value",0.973
